# hNpr1 antagonist – antagonists of human natriuretic peptide receptor Npr1; Potency, µM (top dose mostly 46.3 µM), actives largely listed as inhibitors; 76,000 compounds, 1.6% hits; P16066; AID 1347048; HEK293 hNpr1 GloSensor cGMP, ANP-stimulated luminescence; calls by dose curve; note: nearly all actives have a fitted effect of over 60% in size
#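 HEK293 cells stably expressing human Npr1 and cGMP GloSensor pGS-40F, loaded 2 h with 2% GloSensor reagent, given compound 30 min at room temperature. Luminescence read before and 20 min after 0.1 nM hNppA.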
# GPT2 inhibitor – blocks human glutamate pyruvate transaminase 2 | Q8TD30 | AID 1671188 | Recombinant GPT2, coupled pyruvate oxidase/HRP Amplex Red fluorescence | 100,000 compounds, 0.25% hits | Potency, µM (doses to about 57.7 µM), hits mostly inhibitors; note: nearly all actives have a fitted effect of over 60% in size
#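 Inhibition is scored from Amplex Red fluorescence generated when pyruvate oxidase and HRP act on pyruvate released by GPT2. Reactions contain 10ng/uL enzyme, 250uM a-KG and 2mM L-alanine and run 30 min at room temperature.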
# NIH3T3 tox – NIH 3T3 cell cytotoxicity | Potency, µM (series often up to 96.7 µM), hits mostly inhibitors | NIH 3T3 viability, CellTiter-Glo ATP luminescence, 48-72 h | 94,000 compounds, 4.3% hits | AID 1345082; note: nearly all actives have a fitted effect of over 55% in size
#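 Mouse fibroblast NIH 3T3 cells, 400 per well, received compound via pintool and were incubated for 48 or 72 hr prior to CellTiter-Glo ATP luminescence measurement.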
# HEK cytotox – HEK 293 cell cytotoxicity. 94,000 compounds, 6.6% hits. HEK 293 viability, ATP luminescence (CellTiter-Glo), 48-72 h. AID 1345083. Potency, µM (highest dose often 115 µM), actives largely listed as inhibitors; note: nearly all actives have a fitted effect of over 60% in size
#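 qHTS cytotoxicity; HEK 293, 250 cells/well; compound pinned; 48 or 72 hr, 37 degree Celsius, 5% CO2, 95% humidity; CellTiter-Glo, 10 min RT; luminescence (ATP).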
# FLuc inh-1 – blocks purified firefly luciferase enzyme activity | P08659 | purified P. pyralis luciferase, luminescence, biochemical | Potency, µM (titrated, usually from 115 µM), actives largely listed as inhibitors | 76,000 compounds, 2.5% hits; note: nearly all actives have a fitted effect of over 65% in size
# Target sequence (P08659 whole entry, looked up): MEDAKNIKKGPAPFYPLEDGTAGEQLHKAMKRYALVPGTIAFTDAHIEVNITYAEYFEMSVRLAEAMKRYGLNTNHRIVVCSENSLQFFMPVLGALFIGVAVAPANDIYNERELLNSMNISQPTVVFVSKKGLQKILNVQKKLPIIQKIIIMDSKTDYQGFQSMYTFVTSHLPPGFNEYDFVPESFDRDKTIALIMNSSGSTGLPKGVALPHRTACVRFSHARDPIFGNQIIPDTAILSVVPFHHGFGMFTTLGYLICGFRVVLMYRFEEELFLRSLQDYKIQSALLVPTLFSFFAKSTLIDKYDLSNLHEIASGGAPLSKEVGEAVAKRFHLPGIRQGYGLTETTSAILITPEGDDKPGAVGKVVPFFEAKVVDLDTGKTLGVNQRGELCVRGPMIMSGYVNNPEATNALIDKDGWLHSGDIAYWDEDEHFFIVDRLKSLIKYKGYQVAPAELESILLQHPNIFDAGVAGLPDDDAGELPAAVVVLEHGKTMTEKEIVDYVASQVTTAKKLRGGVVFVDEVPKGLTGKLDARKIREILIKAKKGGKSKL
#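 Cell-free enzyme assay, 10nM P. pyralis luciferase, luciferin and ATP each at 10uM. Inhibition profiled over a 6-point titration, read as luminescence.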
# FLuc SDR -ATP – firefly luciferase binding stabilization, ATP absent | shares compounds with FLuc inh-1 | 1,300 compounds, 7.8% hits | Purified FLuc-C-HiBiT, Nano-Glo HiBiT luminescence, no ATP | Potency, µM (top dose mostly 32.7 µM), usual class: activators; note: nearly all actives have a fitted effect of over 55% in size
# FLuc SDR ATP – firefly luciferase binding stabilization, ATP added | shares compounds with FLuc inh-1 | AID 1963319 | purified FLuc-C-HiBiT + ATP, HiBiT complementation luminescence | Potency, µM (series often up to 32.7 µM), most hits filed as activators | 1,300 compounds, 8.7% hits;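 note: signal reports ligand binding via conformational change of the enzyme rather than luciferase catalysis; nearly all actives have a fitted effect of over 55% in size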
# FLuc inh-2 – inhibitors of firefly luciferase enzymatic activity | shares compounds with FLuc inh-1 | purified FLuc-C-HiBiT enzyme, luciferin luminescence | Potency, µM (series often up to 32.7 µM), actives largely listed as inhibitors | 1,300 compounds, 42% hits; note: nearly all actives have a fitted effect of over 70% in size
# NPR1 antag cnf – hNpr1 antagonism, confirmation assay; shares compounds with hNpr1 antagonist; HEK293 hNpr1 cGMP GloSensor luminescence, ANP-stimulated; Potency, µM (series often up to 57.6 µM), most hits filed as inhibitors; 1,400 compounds, 76% hits; AID 1347044; calls by dose curve; note: nearly all actives have a fitted effect of over 70% in size
# Npr2 selectivity – hNpr2 antagonism, selectivity versus Npr1; HEK293 hNpr2 GloSensor cGMP luminescence, CNP-stimulated; 1,400 compounds, 67% hits; AID 1347046; Potency, µM (highest dose often 57.6 µM), usual class: inhibitors; shares compounds with hNpr1 antagonist; calls by dose curve; note: nearly all actives have a fitted effect of over 70% in size
# FLuc counter – FLuc enzyme inhibition, Npr1 counter-screen | shares compounds with hNpr1 antagonist | purified FLuc enzyme, luminescence, Km substrate | Potency, µM (highest dose often 57.6 µM), usual class: inhibitors | 1,400 compounds, 0.7% hits | AID 1347047
# GloSensor ctrl – counter-screen for Npr1 antagonists: GloSensor control cell line; shares compounds with hNpr1 antagonist; AID 1347051; Potency, µM (top dose mostly 57.6 µM), usual class: inhibitors; HEK293 GloSensor cGMP, SNP-stimulated, luminescence; 1,400 compounds, 69% hits; calls by dose curve; note: nearly all actives have a fitted effect of over 70% in size
# A number is an active result; . = inactive; ? = inconclusive; / = not tested or not shown; [ ] = remark or other dose. Only some compounds are listed: those with a hit (about 10% of all), similar ones and a draw of the others. Unless noted, calls come from the whole dose curve; as a rule, active = well fitted curve in the direction sought with a large enough effect; inconclusive = small, poorly fitted or top-dose-only effect, or another doubt; inactive = no such curve, though single readings can be large; an effect the other way counts as inactive or inconclusive.
SMILES,hNpr1 antagonist,GPT2 inhibitor,NIH3T3 tox,HEK cytotox,FLuc inh-1,NPR1 antag cnf,Npr2 selectivity,FLuc counter,GloSensor ctrl,others
O=C(c1ccncc1)N1CC2CCC(C1)N2Cc1ccc(-c2ccsc2)cc1,2.51µM,.,?,?,.,6.85µM,6.85µM,.,6.11µM,
CC(C)C(=O)NC1CCN(Cc2ccc(-c3nc4cccc(Cl)c4s3)cc2)CC1,/,/,/,/,/,/,/,/,/,FLuc SDR -ATP=.;FLuc SDR ATP=.;FLuc inh-2=.
O=c1[nH]c(C2CCCN(Cc3ccc(-c4cccs4)cc3)C2)nc2ccc(F)cc12 (centres undefined),16µM,.,?,40µM,.,24µM,27µM,.,31µM,
COc1cccc(-c2noc(CC3CCN(C(=O)c4ccc(F)c(F)c4)CC3)n2)c1,6.3µM,.,?,?,.,4.8µM,9.7µM,.,6.1µM,
C[S+](=O)([O-])CCn1ncc2cc(OCc3cccc(-c4ccccc4O)c3)ccc21,31.6µM,.,?,35.5µM,3.98µM,/,/,/,/,FLuc SDR -ATP=.;FLuc SDR ATP=.;FLuc inh-2=14.3µM
CCCCOc1nc(N)c2[nH]c(=O)n(Cc3cccc(CC(=O)OC)c3)c2n1,/,/,/,/,/,/,/,/,/,FLuc SDR -ATP=.;FLuc SDR ATP=.;FLuc inh-2=.
CCN1CCN(c2ccc(-c3cccc(N)c3)nn2)CC1,?,.,?,?,14µM,/,/,/,/,FLuc SDR -ATP=.;FLuc SDR ATP=?;FLuc inh-2=9.9µM
Clc1cnccc1CN1CCNc2cnc(Oc3ccccc3)cc2C1,4µM,.,?,89µM,.,6.3µM,8.9µM,.,5µM,
CCc1noc(-c2nc(-c3ccccc3OC)no2)n1,.,.,.,?,.,/,/,/,/,
COc1cccc(C(=O)Nc2ccc(-c3nc4ccccc4s3)cc2Cl)c1,/,/,/,/,/,/,/,/,/,FLuc SDR -ATP=.;FLuc SDR ATP=.;FLuc inh-2=.
COc1cccc(CC(=O)N2CCCn3nc(C)c(-c4ccccc4-c4ccccc4)c32)c1,?,.,79µM,?,.,?,31µM,.,.,
O=C(NC1CCCCC1)O[C@@H]1CO[C@H]2[C@@H]1OC[C@@H]2Nc1nccc(-c2cccs2)n1,10µM,.,112µM,?,.,4.98µM,7.89µM,.,7.03µM,
COc1ccc(CNC(=O)C[C@@H]2CCNC[C@@H]2Cc2cc(C(C)(C)C)on2)cc1,.,.,.,?,.,/,/,/,/,
O=C(Oc1ccccc1)N1CCC(Oc2cnc3c(ccn3-c3cncnc3)c2)CC1,35µM,.,?,56µM,.,40µM,40µM,.,40µM,
N#Cc1ccc(C(=O)N2CCN(c3cc(-c4ccc(Cl)cc4)[nH]n3)CC2)cc1,6.31µM,.,?,?,.,9.68µM,10.9µM,.,6.85µM,
O=C(Nc1ccc(-c2nc3ccccc3s2)cc1)c1c(F)c(F)c(F)c(F)c1F,/,/,/,/,/,/,/,/,/,FLuc SDR -ATP=.;FLuc SDR ATP=.;FLuc inh-2=.
Cc1ccc(-n2ncc3c(NC4CCCC4)ncnc32)cc1,/,/,/,/,/,/,/,/,/,FLuc SDR -ATP=?;FLuc SDR ATP=?;FLuc inh-2=0.62µM
COc1cc(-c2ccc(C)s2)cc2c1OCCNC2,.,.,?,.,.,/,/,/,/,
CN(C)[C@H]1CCCCN(C(=O)c2cnc3ccccn3c2=O)C1,.,.[11.5 µM],.,.,.,/,/,/,/,
Cc1nn2c(c1-c1ccccc1Oc1ccccc1)N(C(=O)Cc1ccc(O)cc1)CCC2,20µM,.,79µM,89µM,.,35µM,28µM,.,?,
O=C1CCCN1CCCN1C(=O)[C@@H]2C[C@@H](O)CN2C2(CN(CC3CC3)C2)C1=O,.,.,.,.,.,/,/,/,/,
O=C(N[C@@H]1CN(Cc2ccccc2F)C[C@H]1CO)c1ccccc1,.,.,.,.,.,/,/,/,/,
COc1ccc(S(=O)(=O)N[C@H]2C[C@@H](c3nc(-c4ccc(OC(F)(F)F)cc4)no3)N(C)C2)cc1,11µM,?,?,?,.,22µM,22µM,.,17µM,
Cc1nn(-c2cccc(Br)c2)c(C)c1[C@@H]1C=C[C@@H](NC(=O)CC(C)(C)CC(=O)O)C1,.,.,?,?,?,/,/,/,/,FLuc SDR -ATP=.;FLuc SDR ATP=.;FLuc inh-2=.
Fc1ccccc1-c1noc(-c2nc(-c3ccncc3)no2)n1,.,.,.,.,.,/,/,/,/,
SMILES,hNpr1 antagonist,GPT2 inhibitor,NIH3T3 tox,HEK cytotox,FLuc inh-1,NPR1 antag cnf,Npr2 selectivity,FLuc counter,GloSensor ctrl,others
Cc1cc2nc(-c3cccc(NC(=O)COc4ccc(C(C)C)cc4)c3)oc2cc1C,/,/,/,/,/,/,/,/,/,FLuc SDR -ATP=.;FLuc SDR ATP=?;FLuc inh-2=?
COc1cccc(-c2noc(CC3CCN(C(=O)c4ccc(C(C)C)cc4)CC3)n2)c1,10µM,.,?,35µM,.,14µM,17µM,.,14µM,
Cc1ccoc1C(=O)N1CC(F)(F)C[C@H]1c1nc(C2CC2)no1,.,.,.,.,.,/,/,/,/,
CNC(=O)N1CCC(C2CCN(C(=O)c3ccc(Br)cc3)C2)CC1 (centres undefined),.,.,?,.,.,/,/,/,/,
COc1cccc(CC(=O)Nc2ccc(-c3nc4ccccc4s3)cc2Cl)c1,/,/,/,/,/,/,/,/,/,FLuc SDR -ATP=.;FLuc SDR ATP=.;FLuc inh-2=.
Cc1ccccc1Oc1c(CCC(=O)NCC2CC2)c(C)nn1-c1ccc(F)cc1,?,.,25.1µM,?,.,?,?,.,?,
COc1ccc(CC(=O)Nc2ccc(-c3nc4ccccc4s3)cc2Cl)cc1OC,/,/,/,/,/,/,/,/,/,FLuc SDR -ATP=.;FLuc SDR ATP=.;FLuc inh-2=.
O=C(NCc1ccc(F)cc1)c1csc(N2CCN(c3ccccc3F)CC2)n1,.,.,.,.,.,/,/,/,/,
COc1ccc(C(=O)Oc2ccc(C(c3c(C)[nH][nH]c3=O)c3c(C)[nH][nH]c3=O)cc2)cc1,/,/,/,/,/,/,/,/,/,FLuc SDR -ATP=.;FLuc SDR ATP=.;FLuc inh-2=?
COc1ccc(NC(=O)CCn2ccn3nc4c(c3c2=O)CCCC4)cc1,.,.,.,?,.,/,/,/,/,
Cc1nn(C(=O)CCC(=O)N2CCC(CCOc3ccccc3F)C2)c2ccccc12 (centres undefined),.,.,.,.,.,/,/,/,/,

# Assay outcomes: PubChem, National Center for Advancing Translational Sciences (NCATS)
